Data on eight compounds can be found in PubChem BioAssay (NCI).

Test systems include NCI-H23 lung; NCI-H226 lung; NCI-H322M lung; HOP-62 NSCLC; NCI-H460 lung; NCI-H522 lung; A549/ATCC NSCLC; 786-0 renal; COLO 205 colon; DU-145 prostate; K-562 leukemia; MALME-3M melanoma; MDA-MB-231 breast; RXF 393 renal; SF-268 CNS; SF-295 CNS; SF-539 CNS; UACC-257 melanoma; M14 melanoma; HCT-15 colon.
Experiment in all cases: NCI-60 one-dose screen, 48 h (100 = growth as untreated, 0 = no growth, -100 = all killed)
Common to all, as to conditions: 10 µM unless noted

About 83,000 compounds went through this panel and 20% of them were active in at least one assay; those are over-represented in the sample as a whole.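 Results are percent growth after 48 hours of single-concentration exposure. 100 means growth as in untreated cells, lower positive values show inhibition; negative values down to -100 show cell death.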 A number with no mark means an inactive call. The source made the active and inactive calls. Rule for the calls: active = growth percent below 10; inactive = the rest.

Turning to `O=C(c1nn(-c2ccc(Cl)cc2)cc1O)n1nc(C(F)(F)F)cc1-c1ccccc1`, the growth with NCI-H23 lung was 32.8%; with NCI-H226 lung it was 52.7%; with NCI-H322M lung, -1.34% (active); in the test on HOP-62 NSCLC it was 34.6%; with NCI-H460 lung, 34.9%; with NCI-H522 lung, 21.2%. Besides, the growth in the test on A549/ATCC NSCLC was 47.4%; in the test on 786-0 renal, 42.9%; in the test with COLO 205 colon, 7.24% (active); in the test with DU-145 prostate, 49.2%; in the test with K-562 leukemia it was 18.6%; in the test on MALME-3M melanoma, 107%. Besides, the growth was 54.6% in the test on MDA-MB-231 breast; 55.1% in the test on RXF 393 renal; 42.3% in the test with SF-268 CNS; -0.429% (active) with SF-295 CNS; 45.6% in the test with SF-539 CNS; 53.3% with UACC-257 melanoma. Further, the growth in the test with M14 melanoma was 43.4%.
Regarding `Clc1ccc([C@@H]2C[C@@H]3Cc4cc(Br)c5ccccc5c4N2O3)c(Cl)c1`, the growth is 78.6% in the test on NCI-H23 lung; 95.7% in the test with NCI-H226 lung; 90.7% in the test on NCI-H322M lung; 87.2% with HOP-62 NSCLC; 93.3% with NCI-H460 lung; 43.8% in the test with NCI-H522 lung. In addition, the growth in the test with A549/ATCC NSCLC was 70.8%; with 786-0 renal, 95%; with COLO 205 colon it was 98.4%; with DU-145 prostate, 93.3%; in the test on K-562 leukemia, 23.8%; with MALME-3M melanoma, 61.7%. In addition, the growth in the test on MDA-MB-231 breast is 89.1%; in the test with RXF 393 renal, 88.9%; in the test on SF-268 CNS it was 85.8%; with SF-295 CNS, 65.5%; in the test on SF-539 CNS it was 91.4%; with UACC-257 melanoma it was 66.1%. Moreover, the growth with M14 melanoma is 75.6%.
On to `CCCCCCCCSc1ncnc2c1ncn2CO`, for which the growth was 50.8% with NCI-H23 lung; 58.5% in the test on NCI-H226 lung; 140% with NCI-H322M lung; 82.7% in the test with HOP-62 NSCLC; 86.6% with NCI-H460 lung; 66.4% with NCI-H522 lung. Further, the growth is 102% with A549/ATCC NSCLC; 85.5% in the test on 786-0 renal; 104% in the test with COLO 205 colon; 90.9% with DU-145 prostate; 73.7% in the test with K-562 leukemia; 118% in the test with MALME-3M melanoma. Also, the growth in the test with MDA-MB-231 breast is 98.2%; in the test with RXF 393 renal, 55.2%; in the test with SF-268 CNS, 97.6%; in the test on SF-295 CNS, 67.7%; with SF-539 CNS it was 86.3%; in the test with UACC-257 melanoma it was 81.6%. The growth in the test with M14 melanoma is 97.7%; in the test on HCT-15 colon, 97.1%.
In the case of `CC(=O)O[C@H]1C(=O)[C@@]2(C)C([C@H](OC(=O)c3ccccc3)[C@]3(O)C[C@H](OC(=O)[C@H](O)[C@@H](NC(=O)c4ccccc4)c4ccccc4)C(C)=C1C3(C)C)[C@]1(OC(C)=O)CO[C@@H]1C[C@@H]2O` (stereo not given in full), the growth with NCI-H23 lung is 27.9%; in the test with NCI-H226 lung, 44.8%; in the test on NCI-H322M lung, 28.1%; with HOP-62 NSCLC it was 24.6%; with NCI-H460 lung, 7.33% (active); with NCI-H522 lung, -25.2% (active). Besides, the growth in the test on A549/ATCC NSCLC is 13.1%; in the test with 786-0 renal it was 17.6%; in the test on COLO 205 colon, 1.91% (active); in the test with DU-145 prostate, -36.8% (active); in the test with K-562 leukemia, 12.5%; in the test with MALME-3M melanoma, 57.3%. The growth with MDA-MB-231 breast was 17%; in the test with RXF 393 renal, -17.9% (active); with SF-268 CNS it was 30.2%; in the test with SF-295 CNS it was -8.51% (active); with SF-539 CNS, 13.1%; with UACC-257 melanoma it was 45%. Moreover, the values for the growth in the test with M14 melanoma and in the test on HCT-15 colon were 20% and 23.7%, respectively.
`CCCCCCCCCCC[C@@H](C[C@H]1OC(=O)[C@H]1CCCCCC)OC(=O)[C@@H](CC(C)C)NC=O`: the growth in the test with NCI-H23 lung is 70.1%; in the test on NCI-H226 lung it was 72.6%; with NCI-H322M lung, 94.2%; in the test with HOP-62 NSCLC it was 72.3%; in the test on NCI-H460 lung, 42.9%; with NCI-H522 lung, 59.9%. Besides, the growth in the test on A549/ATCC NSCLC is 83.6%; in the test on 786-0 renal, 44.8%; with COLO 205 colon, 81%; with DU-145 prostate, 92.2%; in the test on K-562 leukemia, 45.2%; in the test on MALME-3M melanoma, 89.4%. Moreover, the growth was 60.9% in the test with MDA-MB-231 breast; 44.1% in the test with RXF 393 renal; 65.2% in the test on SF-268 CNS; 24.7% with SF-295 CNS; 63.1% with SF-539 CNS; 99.6% in the test on UACC-257 melanoma. For the same compound, the growth in the test on M14 melanoma is 62.6%.
Take `CC1=C(C(=O)Nc2ccccc2)C(c2ccc3c(c2)OCCO3)NC(=O)N1` (stereo not given): the growth was 101% in the test on NCI-H23 lung; 102% in the test with NCI-H226 lung; 107% with NCI-H322M lung; 104% with HOP-62 NSCLC; 107% with NCI-H460 lung; 104% in the test with NCI-H522 lung. Besides, the growth was 98.8% in the test on A549/ATCC NSCLC; 100% in the test with 786-0 renal; 105% in the test on COLO 205 colon; 114% in the test with DU-145 prostate; 98.5% with K-562 leukemia; 96.9% in the test with MALME-3M melanoma. Besides, the growth in the test on MDA-MB-231 breast is 118%; with RXF 393 renal it was 116%; with SF-268 CNS it was 100%; in the test with SF-295 CNS it was 114%; in the test on SF-539 CNS it was 100%; in the test on UACC-257 melanoma it was 102%. Besides, the growth with M14 melanoma was 103%.
As for `COC(=O)CCC1=C(C)/C(=C/c2[nH]c(-c3ccc[nH]3)cc2OC)N=C1C`, the growth in the test with NCI-H23 lung is 8.11% (active); in the test on NCI-H226 lung it was 23.9%; with NCI-H322M lung, 26.6%; in the test on HOP-62 NSCLC it was 3.57% (active); in the test on NCI-H460 lung, 6.04% (active); with NCI-H522 lung, -66.9% (active). Further, the growth was 13% in the test with A549/ATCC NSCLC; 13.1% in the test on 786-0 renal; 12.1% in the test on COLO 205 colon; 14.2% with DU-145 prostate; -16.4% (active) with K-562 leukemia; -38.1% (active) in the test with MALME-3M melanoma. The growth in the test with MDA-MB-231 breast was -17% (active); in the test on RXF 393 renal, 24.1%; with SF-268 CNS, 21.9%; in the test with SF-295 CNS, -30% (active); in the test on SF-539 CNS it was 18.7%; with UACC-257 melanoma, -16.4% (active). The growth in the test with M14 melanoma is 4.36% (active).
As for `CC(c1ccccn1)C(C)(O)C(C)c1ccccn1` (stereo not given), the growth in the test with NCI-H23 lung is 104%; in the test with NCI-H226 lung, 103%; with NCI-H322M lung, 118%; in the test with HOP-62 NSCLC it was 101%; in the test with NCI-H460 lung, 113%; in the test with NCI-H522 lung, 112%. Also, the growth was 106% in the test on A549/ATCC NSCLC; 107% in the test with 786-0 renal; 108% in the test with COLO 205 colon; 101% in the test on DU-145 prostate; 103% with K-562 leukemia; 121% in the test with MALME-3M melanoma. Also, the growth is 92.8% in the test on MDA-MB-231 breast; 115% with RXF 393 renal; 100% in the test with SF-268 CNS; 107% in the test on SF-295 CNS; 99.7% with SF-539 CNS; 99.8% in the test with UACC-257 melanoma. Further, the growth in the test with M14 melanoma was 90.6%; in the test on HCT-15 colon, 97.4%.
